Experimental data published in PubChem BioAssay (Tox21).
The source made the active and inactive calls. The call rests on the fitted dose curve; in most records, active means well fitted curve in the direction sought with a large enough effect in the repeat runs; inconclusive means weak or mixed curves; inactive means flat fitted curve, though single readings scatter.

test: qHTS assay to test for compound auto fluorescence at 590 nm (red) in HEK293 cells (AID 720679); conditions: red autofluorescence 540/590 nm; series mostly up to 91.3 µM; fluorescence, % of fluorescent control: at the top concentration
Text: National Center for Advancing Translational Sciences [NCATS]
NIH Chemical Genomics Center [NCGC]
U.S. Environmental Protection Agency [EPA]
National Institutes of Environmental Health Sciences [NIEHS]
National Toxicology Program [NTP]
U.S. Food and Drug Administration [FDA]
Compound auto fluorescence often interferes with screening of the compound library against various biological targets and signaling pathways. Some of these compounds may have fluorophoric properties. Such properties may interfere with the assay outputs resulting in false positives and/or negatives. To decrease such complications and ensure the compound activities are relevant in terms of biological response, the Tox21 10K compound library was screened for auto fluorescence.
From the fluorophores used as reporter signals in our screening assays, the auto fluorescence equivalencies of compounds against three fluorophores have been evaluated: Triamterene, Fluorescein and Rose Bengal sodium for blue, green and red fluorescence, respectively. The fluorescence intensities were measured using Excitation/Emission wavelengths at 405/460nm, 485/535nm and 540/590nm for blue, green and red labels, respectively. This assay includes the red fluorescence data.
Tox21 Assay Protocol Summary:
2,000 HEK293 cells in 5 uL of culture medium containing 10% dialyzed FBS per well were dispensed into black wall/clear bottom 1536-well plates using a Multidrop Combi Dispenser (Thermo Scientific). The assay plates were incubated for 4-5 hr at 37C to allow cell attachment to the well bottom, followed by the transfer of 23 nL compound or DMSO vehicle by a pintool work station (Kalypsys, San Diego, CA). After the assay plates were incubated overnight at 37C and 5% CO2, fluorescence intensities in the assay plates were measured by an Envision (PerkinElmer, Shelton, CT) plate reader using three labels for measuring blue, green and red fluorescence at […] 460, 535 and 590nm respectively.
On the % scale 0 is the no-effect control and ±100 the full control effect.

| SMILES | fluorescence, % of fluorescent control | Potency |
| --- | --- | --- |
| CN(C)CCN(Cc1ccccc1)c1ccccn1 | 0.0198% [at 46 µM] (inactive) | – |
| CNC(=O)CN(CCN(CCN(CC(=O)[O-])CC(=O)NC)CC(=O)[O-])CC(=O)[O-].O.[Gd+3] | – | inactive |
| CCCCCCCCCCCc1ccccc1 | 0.298% (inactive) | – |
| COc1cc2nc(N3CCN(C(=O)C4COc5ccccc5O4)CC3)nc(N)c2cc1OC (stereo not given) | 0.131% [at 46 µM] (inactive) | – |
| COCC(C)OC(C)=O (stereo not given) | -0.513% (inactive) | – |
| NCC(=O)CCC(=O)O | 0.0897% [at 46 µM] (inactive) | – |
| O=[N+]([O-])c1ccc(NCCO)c(OCCO)c1 | 0.293% (inactive) | – |
| CC[N+]1(CC)CCC(=C(c2ccccc2)c2ccccc2)C1C (stereo not given) | 0.137% [at 46 µM] (inactive) | – |
| C=C(C)C(=O)OCC | -0.196% [at 95.7 µM] (inactive) | – |
| Cc1cc(N)c2cc(NC(=O)Nc3ccc4nc(C)cc(N)c4c3)ccc2n1 | -0.952% [at 46 µM] (inactive) | – |
| C#Cc1cccc(Nc2ncnc3cc(OCCOC)c(OCCOC)cc23)c1 | 0.0215% [at 46 µM] (inactive) | – |
| C[N+]1(C)CCC(OC(=O)C(O)(c2ccccc2)C2CCCC2)C1 (stereo not given) | – | inactive |
| S=C([S-])NCCNC(=S)[S-].[Mn+2] | -0.14% (inactive) | – |
| CCOC(=O)C(F)(F)F | -0.492% (inactive) | – |
| CCCCCCCC#N | -0.927% (inactive) | – |
| CCCCCCCCCCCCCCCCOS(=O)(=O)O | 0.464% [at 46 µM] (inactive) | – |
| C#C[C@]1(O)CC[C@H]2[C@@H]3CCc4cc(OC5CCCC5)ccc4[C@H]3CC[C@@]21C | -1.3% [at 46 µM] (inactive) | – |
| O=C1OC(=O)C2C3C=CC(C3)C12 (stereo not given) | -0.106% (inactive) | – |
| Cc1[nH]c(C)c(Cl)c(=O)c1Cl | 0.223% [at 46 µM] (inactive) | – |
| O=[N+]([O-])c1ccc2[nH]ncc2c1 | -0.265% (inactive) | – |

| SMILES | fluorescence, % of fluorescent control | Potency |
| --- | --- | --- |
| CCOC(=O)C1=C[C@]2(CC)CCCN3CCc4c(n1c1ccccc41)[C@@H]32 | – | inactive |
| CNCCCN1c2ccccc2CCc2ccccc21 | 0.0732% [at 18.6 µM] (inactive) | – |
| O=C(Cl)c1cc(C(=O)Cl)cc(C(=O)Cl)c1 | 0.118% (inactive) | – |
| CC[N+](C)(CC)CCOC(=O)C(O)(c1ccccc1)C1CCCCC1 (stereo not given) | 0.0812% [at 46 µM] (inactive) | – |
| OC(CN1CCC(Cc2ccc(F)cc2)CC1)c1ccc(Cl)cc1 (stereo not given) | 0.149% [at 46 µM] (inactive) | – |
| c1ccc(C(O[C@H]2CCCN(CCc3ccc4c(c3)OCO4)C2)c2ccccc2)cc1 | 0.091% [at 46 µM] (inactive) | – |
| NCc1ccccc1Sc1ccccc1CO | 0.0945% [at 46 µM] (inactive) | – |
| CCCCO | – | inactive |
| CC(C)(O)c1ccc(CNC(=O)c2cccnc2Oc2ccc(F)cc2)cc1 | -0.0259% (inactive) | – |
| O=CC1CC=CCC1 (stereo not given) | 0.367% (inactive) | – |
| C=C(C)C(=O)OCCO | 0.269% [at 95.7 µM] (inactive) | – |
| CC1=CC=C(C(C)C)CC1 | -0.0428% (inactive) | – |
| NC(N)=NCCC[C@H](N)C(=O)O | 0.461% [at 46 µM] (inactive) | – |
| CCOC(=O)NCCOc1ccc(Oc2ccccc2)cc1 | 0.677% (inactive) | – |
| Clc1ccc2c(c1)CCc1cccnc1C2=C1CCNCC1 | 0.0164% [at 46 µM] (inactive) | – |
| CCCCCCCCCCCCCCOS(=O)(=O)O | -0.0155% (inactive) | – |
| NCCCN1CCOCC1 | -0.132% (inactive) | – |
| O=C1[C@H]2CCCC[C@H]2C(=O)N1CCCCN1CCN(c2nsc3ccccc23)CC1 | 0.0777% [at 46 µM] (inactive) | – |
| CCCCCCCCCCO[C@@H]1O[C@H](CO)[C@@H](O)[C@H](O)[C@H]1O | -0.544% (inactive) | – |
| ClCCOCCOCCCl | -0.17% (inactive) | – |
